Data taken from PubChem BioAssay AID1508600 (Functional Genomics Laboratory (NCATS/FGL), 2020).
Out of some 53,000 sequences screened, about 3,700 (7%) were called active.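 How the source made its calls: active means gene knockdowns whose robust z-score for IL-1 alpha signal is at least 2 or at most -2, so actives lie on both sides; inactive means the rest.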 Many of the other results were omitted from the sample, so actives are more common in it than they were.

Assay: Components of the Cytosolic LPS Sensing Pathway: Gene Identification via Genome-wide siRNA Screen;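 further: robust z of the log signal after scaling to non-targeting control siRNA wells of the plate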
Details: RAW264.7 macrophages, IL-1a HTRF, actives lie on both sides, screened at 100 nM (by protocol), cells primed 5 h with Pam3CSK4 first
Procedure, shortened: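 Supernatant IL-1a by HTRF from RAW264.7 cells primed with Pam3CSK4 (5 hours) and transfected with LipidA (24 hour) after 48h siRNA knockdown at 100 nM; cell viability checked with CellTiter-Glo.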

z-score, active:
GGCAUUGAGAUGAAAUGAATT against 4933427E11Rik -2.5, GGAAGUGGCUUUUUAUCAGTT against Arhgap6 2.05, GGUGCAGGACCAUUUCCAUTT against Slc10a6 3.25, CCUUAUAGUCCAGUAUUUUTT against Slf2 2.71, GGAAGAGGUCUUUAAUACATT against Kif4 2.86, GGACAGAUGAUGAAGUUGUTT against Hsp90b1 -2.24, CCCAGUGUCAUUCAGUAUUTT against Phactr3 2.13, GCGCAGGAUGAGAAGUUCUTT against Slc43a3 3, GGAGCUGUUGAAAGAAUAUTT against Relt 2.63, GGGACCGUCUUAAACAUCUTT against Rsl1d1 2.92, UUAUGCUGACCUCUAUCUUTT against Akr1c19 2.33, CCAUAAACUAUGAGUUUUGTT against Elovl7 2.4, GGACAACAUGAACUGUCAGTT against Snrpd3 -2.74, GGGAAACACAAUUUACCUUTT against Elf1 3.18, GCUCGAGGCUUAGAAGACUTT against Hspb3 2.23, GGUGAAUCAGACAUACUAUTT against Snupn 3.31, GGACGACGACUUUUUAAAATT against Pnmal1 2.18, GGAAGACUGGUACACAUAATT against Tmem43 -2.32, GGAUCUUCCUGGAUGCCAATT against Hps1 -2.61, GCCACAUUCUUCUCAACCUTT against Tas2r106 -2.14

z-score, inactive:
GGUGCUGGACAAAUUGAGATT against Cgas -0.189, GGAAGUUUGCUCCAGCCUUTT against Tmem33 -0.202, CCCAUGUUUAUGUUGCUGATT against Olfr467 0.251, GGAAAAACAUGCCAAAAAATT against Mettl15 -0.222, GGACCGUAUCCCAAAAGAUTT against Klf1 -0.968, CCUGAGCUAGAAUCUCAGATT against Zmat2 0.715, GGUAUGAUGGGAAAUUUUUTT against Tmod2 1.07, GCCUUUCAACUCACCAGCCTT against Zfp574 0.617, CCAAUGACUUCUGGUUAGATT against Tdpoz1 0.665, GGAAAGUCAGGAUGAAUAUTT against Cst9 0.0511, GGAAUACCAGGCCUUCCUUTT against B4galnt1 -0.886, CCUCGAUUAUAGCAAUACUTT against Slc16a14 1.36, GAAAUGUCCAUCCAAAAGCTT against Sprr2k 0.602, GGAUUAGGAAUCACAGUAGTT against Fam78a 0.675, GGCCAAAAAGGAGGCACCATT against Rps15 0.662, GCAUUUUAAUGCGCCAGUUTT against Atp2c1 -0.164, GGGAGCUUUGGAAAUUUUATT against Zbtb3 0.451, CCUCUCCUGCUCUGACAUATT against Olfr933 0.541, GGUGUUUGGCGAUAAUAAGTT against Zdhhc15 -0.237, GGAAAGAAUAGCAGCGUGGTT against Echs1 1.14, GCGAGACAAUUGUUAUUGATT against Zmym2 -1.05, GGCCAUGGAAGCUGUUGCUTT against Pgam2 -0.264, GGUUCAGUCAAGAAUUGCUTT against Clec4e 1.68, GCUGUCGAUAGAAAAAAUCTT against Scml2 0.566, GGGCAAUUUGUUCGACCCATT against Abca2 -0.14, GGGCCUGGAAAACAUUGACTT against Ndufa1 -0.316, CCUUCAACACCAGUUUGGGTT against Olfr1393 0.45, GAACAGUCCUUUUAUGGAUTT against Vmn1r33 0.38, GGACUAGCAAGCUCUUCAGTT against Fancd2 -0.578, GCCUGAGGAUCUAUAGAUATT against Prss29 -1.36, CGUAUGAGUGCAAUACUAATT against Pcmtd1 1.32, GGACAAUCCAUAAGUUAAATT against Scai 0.22, GGGUAAUCAGAUUGAAAGATT against Dnah5 0.0753, GGACUUCUACACCUCGAAATT against Amz2 -1.05, GGUGGAGGCAGGAAAAUCUTT against Mrpl57 -0.808, GGAGCUUCGAAAAAAGUUGTT against Pex16 0.329, GGUGAGUUAUAAAAGACCATT against Pex12 -0.0509, CCCUGAUGACAGAAGAAUCTT against Tyms -0.802, GCAAAUUAAGCACUGUAAGTT against Dennd1b 0.379, GGAGAAUGAAGAGUUAGACTT against Nfu1 0.608, CGGCAAAAUUAGCUAUUCATT against Exosc4 0.489, GGUUUUGAGUGAGAAAUGGTT against Plekhb2 -0.414, GCGUGGACGAAUGGAAACATT against Mapk13 -0.942, CCGCUGCAUAGCAUGUACATT against Dusp23 0.901, GCACCUGAGCUUUCGAAUATT against Fam3a -0.373, CCUGUAAACCAGAUAAGCCTT against Defb1 -0.0772, GGCAGUGGCUUGGAUAAAUTT against Amdhd2 -0.609, CCCGUUGUAUACAAAUACCTT against Tmem41b 0.579, GGGAAGCUAAUAAAAGCACTT against Rgs20 -0.902, GGCUCUAGAAGCGAGAAUCTT against Six6 -0.234, GGAUCCUAAAACUGAGGAATT against Crtc2 0.22, GGAUUGUGGGUUUAUAUAATT against Olfr835 0.274, GGAAACAACCAUCGAGGUUTT against Cyp4x1 -0.31, GGGAGCAUUUCCUUAUACUTT against Tpmt 0.67, GGUAGUGGACAGUUUUGACTT against Mrpl55 0.675, GCCAGUGUGACAUUUGGUATT against Eed 0.651, GCAGCAUCGCGUAGAAACATT against Gar1 -0.566, CGACUAUUUGGGUGGCAAGTT against Scin -0.103, AACAUGUCCAACCUAGGCATT against Lefty1 -1.44, GGGCCUCCUUCUCAUCAUUTT against Scarf2 0.9, GGCUCUUACUUCAUCACUATT against Casp4 -1.9, GGAAGACUCACGGCUCAAATT against Ccdc124 -1.48, GGAAUUGGUCUAUAUGCGUTT against Il2ra -1.02, CCAGCUUUUGUUUGUUAGATT against Trappc11 0.56, GCCAAGACAUCAGAAGGAUTT against Nrxn1 0.202, GGAUUUUCACAUUGCAUCUTT against Dmrtc1a 1.49, GGACCAUGAGAAAUUUAAUTT against Nr2f1 1.41, GGAGAAAGUGAUUGACAUATT against Lpin2 -0.0579, GGCUGGAGAAAAUGAUGAATT against Rwdd1 -0.267, GGCUCCAUCAAGAAAAGUUTT against Usp21 0.681, GGCUUCUAAGCAUACUCAGTT against Iqsec1 -0.257, CCAACAAAUUCUGGUGGGATT against Ccdc84 0.578, CCAUUGGAGGAUAAGUUUUTT against Mtm1 -0.0988, GGUUAAAAACAACUGAAAGTT against 9630028B13Rik -1.04, CCACUUCAGUAUUUGGCUUTT against Tas2r137 -0.404, GGUGUAUUGAGCUAAACAUTT against Rnft2 -0.344, GGGACAAAGAGAUACACAUTT against 9530056K15Rik 1.11, CCAUAUGUGCUCACCUUUATT against Marveld2 -0.641, GCAAACUAUAGGUGCGUUGTT against Dscc1 0.885, GCUAAACUCCACCAAGACATT against Grid2ip 0.338, GGAAACUCCGUCCCAAUUGTT against Trim68 1.39, GGAUUUUUCCAUAAAAACCTT against B3galnt1 1.04, GGGAAACUUGAACUUUGAUTT against Rsph1 -1.54, GAUCUCAAACAUUCUAUGCTT against Lce1c -1.14, GGUAGAGAAUUGAAACCUATT against Klhdc10 -0.776, CCAAGGACUCUCAUCUGUUTT against Zfp474 -0.712, CCAAAUGAGGCUACCACAATT against Socs7 -0.0785, GGUUAUGCCUUCAGUGAAGTT against Prep -0.14
